# Sfp PPTase inh: Sfp phosphopantetheinyl transferase inhibition; AID 1490; 310,000 compounds, 3.5% hits; Biochemical Sfp PPTase activity, qHTS; Potency, µM, without a hit: largest response in the series, negative = inhibition, usual class: inhibitors; Q9F4F7;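 further: the enzyme is Sfp with the accession as filed and its product quenches rhodamine fluorescence; potency means the concentration at half of the fitted maximal effect; 0% = enzyme reaction without inhibitor and -100% = no enzyme wells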
#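 Fluorescence-quenching assay: 15 nM Sfp-PPTase preincubated 15 min at room temperature with compound, then 5 uM rhodamine-CoA and 12.5 uM BHQ-2-labelled YbbR peptide added. Fluorescence (ex 525/em 598 nm) read at start and after 30 min; difference gives rate.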
# Mm-Cpn inhibitor: inhibitors of Methanococcus maripaludis chaperonin TRiC (MmCpn); purified Mm-Cpn ATPase, ADP Transcreener TR-FRET; Potency, µM (titrated, usually from 76.9 µM), for the others: at the top dose activity, negative = inhibition, usual class: inhibitors; AID 504842; 330,000 compounds, 0.031% hits; further: potency means the concentration at half of the fitted maximal effect; nearly all actives have a fitted effect of over 80% in size
#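 Inhibition of chaperonin ATP hydrolysis is measured as reduced ADP production, detected by competitive TR-FRET in which signal falls with ADP. Final enzyme 25 nM and ATP 10 uM, reacted 30 min at 37°C.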
# VDR inhibitor: vitamin D3 receptor (human) inhibition. Potency, µM, for the others: max response, negative = inhibition, hits mostly inhibitors. VDR-SRC2-3 peptide fluorescence polarization, 2 h. P11473. 400,000 compounds, 0.93% hits; further: potency means the concentration at half of the fitted maximal effect
# Target sequence (P11473 whole entry, looked up): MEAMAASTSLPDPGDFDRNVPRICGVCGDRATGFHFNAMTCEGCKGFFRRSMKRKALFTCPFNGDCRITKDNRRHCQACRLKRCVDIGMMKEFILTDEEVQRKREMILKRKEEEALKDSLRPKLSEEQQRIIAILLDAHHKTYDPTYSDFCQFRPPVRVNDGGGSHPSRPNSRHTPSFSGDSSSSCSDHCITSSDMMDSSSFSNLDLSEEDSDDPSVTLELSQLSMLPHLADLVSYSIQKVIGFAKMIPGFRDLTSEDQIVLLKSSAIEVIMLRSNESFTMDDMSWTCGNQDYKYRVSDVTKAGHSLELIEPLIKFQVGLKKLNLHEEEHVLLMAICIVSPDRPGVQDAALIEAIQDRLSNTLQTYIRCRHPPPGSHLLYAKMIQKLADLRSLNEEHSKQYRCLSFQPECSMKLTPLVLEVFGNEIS
#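 Fluorescence polarization assay of small-molecule disruption of VDR binding to coregulator peptide SRC2-3. Compounds and controls pin-transferred, then read after 2 h incubation at ambient room temperature.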
# PLK1 PBD block: blocks phosphopeptide binding to human PLK1 polo-box domain | P53350 | 360,000 compounds, 2.8% hits | Potency, µM, inactives show max response, negative = inhibition, hits mostly inhibitors | AID 720504 | Plk1 PBD binding of FITC phosphopeptide, fluorescence polarization; further: potency means the concentration at half of the fitted maximal effect; series mostly up to about 57 µM; nearly all actives have a fitted effect of over 65% in size
# G9a block: blocks human histone lysine methyltransferase G9a; Q96KQ7; G9a H3K9 monomethylation, AlphaScreen, 2 h; Potency, µM (series often up to 102 µM), for the others: top-dose activity, negative = inhibition, actives largely listed as inhibitors; 350,000 compounds, 8.8% hits; AID 504332; further: potency means the concentration at half of the fitted maximal effect; nearly all actives have a fitted effect of over 75% in size
# Target sequence (Q96KQ7 913-1193 limits assumed): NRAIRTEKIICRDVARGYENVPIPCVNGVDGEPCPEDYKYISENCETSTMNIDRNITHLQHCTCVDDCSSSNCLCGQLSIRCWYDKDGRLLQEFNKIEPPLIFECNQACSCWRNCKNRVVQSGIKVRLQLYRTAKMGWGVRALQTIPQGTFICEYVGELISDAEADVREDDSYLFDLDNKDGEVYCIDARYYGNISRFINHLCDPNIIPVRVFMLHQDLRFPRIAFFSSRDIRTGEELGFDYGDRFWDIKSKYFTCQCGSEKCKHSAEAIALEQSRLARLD
#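 Quantitative HTS format: methyltransferase activity on a biotin-tagged H3K9 peptide is measured by AlphaScreen, using a rabbit anti-monomethyl-H3K9 antibody with streptavidin donor and anti-IgG acceptor beads. Final levels are 20 nM enzyme, 500 nM peptide, 20 uM SAM; 2 h RT.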
# CCT modulator: cytosolic chaperonin activity modulation. purified chaperonin ATPase assay, HTRF ADP detection, 30 min. activity change, % (test concentration not listed), hits read low. 360,000 compounds, 0.3% hits. AID 651819; in the data active means activity change below about -30%
#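 Enzyme 40 or 20 nM (batch-dependent) in Tris pH 7.4/KCl/MgCl2/DTT; cpd 76 uM single point; ATP 10 uM; 30 min 37 °C; Transcreener ADP HTRF detection, 30 min RT; ratio 665/615.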
# * hit, by the source's call; u = inconclusive; x = no result shown; ! = not active in a repeat; [ ] = dose if it differs, or a comment. Sampled rows, rich in hits. Any-hit rate of the full collection: about 10%. Unless noted, the call rests on the fitted dose curve; in most records, active means well fitted curve in the direction sought with a large enough effect; inconclusive means small, poorly fitted or top-dose-only effect, or another doubt; inactive means no such curve, though single readings can be large; an effect the other way counts as inactive or inconclusive. Unless noted, on the % scale 0 is the no-effect control and ±100 the full control effect.
SMILES,Sfp PPTase inh,Mm-Cpn inhibitor,VDR inhibitor,PLK1 PBD block,G9a block,CCT modulator
c1ccc(-c2nc3nc4ccccc4nc3n2Cc2ccco2)cc1,10µM*,-2.1%,-26.6%,-13.6%,15.8µM*,0.4
Cc1ccc(NC(=S)NNC(=O)c2c(Cl)c(C)nn2C)cc1,30.7%,-0.8%,u,-20.2%,1.41µM*,-1.2
CCCC(C(=O)NC1CCCC1)N(C(=O)Cn1nnc(-c2ccc(C)o2)n1)C1CCCC1 (configuration not stated),u,2.1%,-25.2%,-27.2%,11.2µM*,-0.4
C/C(=N/NC(=O)c1ccco1)c1cccc(NC(=O)c2ccc(C)o2)c1,0.3%,-1.8%,-2.1%,-3.2%,x,-3.1
O=C(c1ccc(Cl)cc1)c1oc2ccccc2c1CS(=O)c1ccc(Cl)cc1 (configuration not stated),56.2µM*,-1.2%,-23.0%,-14.6%,-27.3%[59 µM],-25.5
Cc1ccc(N2CC(NC(=O)C(=O)c3c(C)[nH]c4ccccc34)CC2=O)cc1 (configuration not stated),x,-2.5%,-16.5%,-5.1%,-6.0%,1.1
COc1ccc(Cc2c3cc(OC)c(OC)cc3cc[n+]2C)cc1OC,79.4µM*,1.2%,-11.5%,u,-132.3%[59 µM],-2.2
Fc1ccc(-c2nc3nc4ccccc4nc3n2Cc2ccco2)cc1,17.8µM*,-1.2%,-5.8%,-5.6%,-44.3%,-1.7
CC(=O)c1ccc(NC(=O)CSc2nnc(Cc3cccn3C)n2-c2ccc(F)cc2)cc1,-8.7%,-13.9%,-10.7%,-19.3%,50.1µM*,1.1
Cn1c(N)c(C(=O)CN2CCc3ccccc3C2)c(=O)n(C)c1=O,21.4%,1.0%,-17.6%,-0.7%,8.91µM*,-0.3
CCCCN(Cc1ccco1)C(=O)C1CCCN(c2ncnc3c2nc2n3CCCCC2)C1 (configuration not stated),-4.7%,-5.3%,-6.4%,-17.5%,79.4µM*,0.0
Nn1cc(-c2ccccc2)nc1SCC(=O)NCC1CCCO1 (configuration not stated),7.5%,1.1%,-2.2%,-2.9%,-7.1%,-2.6
CCC(=O)N1CCc2cc(S(=O)(=O)CCC(=O)Nc3cccc(C)n3)ccc21,0.6%,-0.6%,-6.1%,-17.3%,50.1µM*,-0.8
COC(=O)c1ccccc1NC(=O)CSc1nc2ccccc2nc1Cc1ccc(F)cc1,x,x,11.1%,x,-0.5%[59 µM],x
CCOC(=O)C1CCCN(Cc2ccc(OC)c(OCc3ccccc3)c2)C1 (configuration not stated),-11.6%,0.6%,-15.0%,2.3%,44.7µM*,-0.1
Clc1ccc(-n2cnnn2)cc1,12.4%,-12.7%,9.4%,-11.2%,4.3%,-1.2
Nc1nc(-c2ccc(NC(=O)c3ccco3)cc2)cs1,-23.0%,-1.6%,15.6%,-19.5%,u,-2.7
COc1cc(NC(=O)c2cc3nc(-c4ccccc4)cc(-c4ccccc4)n3n2)c(OC)cc1Cl,x,x,-8.5%,x,-1.3%[59 µM],x
CCOC(=O)C(=NC1CCCCC1)NNc1cccc(C(F)(F)F)c1,0.8%,0.4%,0.9%,-2.6%,50.1µM*,-1.7
CCNc1nc(NC#N)nc(SCC(=O)OCC)n1,19.9%,-0.4%,0.8%,0.1%,26.8%[59 µM],-4.0
O=C1N(Cc2cccnc2)C[C@@H]2C[C@@H](c3cccc(Oc4ccccc4)c3)N3CCC[C@@]123,-7.0%,-2.5%,4.9%,-2.1%,12.6µM*,-4.8
COc1ccc(NC(=O)CN(C)C(=O)Cc2ccc3c(c2)OCCO3)cc1,x,3.1%,-1.5%,-5.0%,5.1%,-11.2
CCC(N)(C(=O)O)c1ccc(C(=O)O)cc1 (configuration not stated),79.4µM*,x,-2.6%,x,20.6%[59 µM],x
CCNc1ncc2nc(C)c(=O)n(C[C@H]3CCCO3)c2n1,20.8%,x,3.9%,x,26.2%[0.501 µM],x
COc1ccc(COC(=O)Nc2c(SC)nsc2SC)cc1,-17.2%,-2.3%,-5.8%,-15.3%,-30.6%,-2.5
SMILES,Sfp PPTase inh,Mm-Cpn inhibitor,VDR inhibitor,PLK1 PBD block,G9a block,CCT modulator
Cc1ccccc1OCC(=O)Nc1ccccc1N1CCCCC1,u,3.2%,13.1%,0.2%,u,-1.9
COc1ccccc1C(=O)Nc1nc(-c2ccc(S(=O)(=O)N3CCOCC3)cc2)cs1,-15.0%,u,-14.2%,u,14.6%[12.7 µM],-1.9
c1ccc(Sc2ncccn2)nc1,-28.3%,1.4%,-9.9%,26.7µM*,31.6µM*,1.7
COc1ccc2[nH]cc(CCNC(=O)Nc3cc(C)cc(C)c3)c2c1,x,x,14.3%,x,-3.7%[59 µM],x
CCCn1c(/C=C/c2cc[n+](C)cc2)nc2ccccc21,7.4%,-7.4%,5.6%,-23.3%,39.8µM*,1.3
CCOC(=O)N1CCN(C/C(C)=C/c2ccccc2)CC1,-19.6%,-2.5%,11.9%,-11.7%,20µM*,-2.6
Cc1noc(C)c1C(=O)N1CCC2(CCN(Cc3nccs3)CC2)CC1,2.0%,x,0.2%,x,3.3%[12.7 µM],x
COc1cc(NC(c2ccccc2)c2ccccc2)cc(OC)c1OC,-8.0%,2.7%,-11.4%,-16.8%,39.8µM*,-3.8
O=C(O)c1cccc2c1C(=O)c1ccccc1-2,19.2%,1.0%,-7.9%,-12.8%,x,-1.2
CC(C)c1nc(SCC(=O)c2ccc(F)cc2)c2ccccc2n1,31.6µM*,-10.9%,u,u,39.8µM*,-3.4
O=C(/C=C/c1ccco1)N(Cc1ccccc1)C1CCS(=O)(=O)C1 (configuration not stated),25.1µM*,0.9%,-5.2%,-10.2%,35.5µM*,-2.9
CCOc1cccc(-c2nc(C(N)=O)c3[nH]c(=O)n(-c4cccc(Cl)c4)c3n2)c1O,-2.6%,-2.7%,-8.6%,-2.2%,12.6%,-37.5*
CCCOc1cccc(C(=O)N(Cc2sccc2C)C2CCS(=O)(=O)C2)c1 (configuration not stated),x,x,21.9%,x,2.6%[59 µM],x

# Screens: PubChem BioAssay, National Center for Advancing Translational Sciences (NCATS)
